According to PubChem BioAssay (NCI):
The panel holds about 79,000 compounds, 15% with a hit somewhere; the sample as a whole holds those more often. Unmarked numbers belong to inactive results. The source made the active and inactive calls. No stated cut-off is given here; in the data, active means growth inhibition above about 70%; inactive means the rest.

Experiments:
[1] = NCI Yeast Anticancer Drug Screen. Data for the mlh1 strain (AID 171);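 further: 0% = growth of vehicle-treated control cultures of the same strain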; conditions: S. cerevisiae mlh1 strain growth inhibition, stronger effect = higher value
How it was run: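 Here the genetically defined yeast mutant is grown with each compound, and the extent to which its growth falls below that of vehicle-exposed cells is reported.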

[2] = NCI Yeast Anticancer Drug Screen. Data for the sgs1 strain (AID 173);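 further: 0% = growth of vehicle-only control cultures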; conditions: S. cerevisiae sgs1 mutant, stronger effect = higher value
How it was run: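 Relative growth inhibition, referenced to vehicle, was determined in a yeast strain with a defined alteration affecting DNA damage repair or cell cycle control after compound exposure.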

[3] = NCI Yeast Anticancer Drug Screen. Data for the mlh1 rad18 strain (AID 175); conditions: S. cerevisiae mlh1 rad18 strain growth inhibition, stronger effect = higher value
How it was run: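 In this whole-cell yeast screen, a strain with altered DNA damage repair is challenged with compound, and its growth is measured against matched vehicle-treated controls.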

[4] = NCI Yeast Anticancer Drug Screen. Data for the rad18 strain (AID 177); conditions: S. cerevisiae rad18 mutant growth inhibition, stronger effect = higher value
How it was run: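 Screen uses a yeast strain with a defined lesion in DNA damage repair; compound effect is read as loss of growth compared to untreated vehicle cultures.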

[5] = NCI Yeast Anticancer Drug Screen. Data for the rad52 strain (AID 147);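 further: 0% = growth of vehicle-treated control cultures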; conditions: S. cerevisiae rad52 mutant growth inhibition, stronger effect = higher value
How it was run: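 Measured: yeast growth inhibition. System: strain with a defined DNA damage repair alteration. Reference: vehicle-treated control cultures.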

[6] = NCI Yeast Anticancer Drug Screen. Data for the wt1 strain (AID 149);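 further: 0% = growth of vehicle-treated wt1 cultures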; conditions: S. cerevisiae wt1 strain (SPY 50644) growth inhibition, stronger effect = higher value
How it was run: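 Using yeast strain wt1, compound-induced growth inhibition was determined against vehicle-treated cultures.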

[7] = NCI Yeast Anticancer Drug Screen. Data for the rad50EPP+ strain (AID 151);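 further: 0% = growth of vehicle-treated control cultures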; conditions: S. cerevisiae rad50 mutant strain, stronger effect = higher value
How it was run: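 One strain with a rad50 alteration (rad50EPP+) was compound-treated, its growth then compared to that of vehicle controls.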

[8] = NCI Yeast Anticancer Drug Screen. Data for the rad50 strain (AID 155);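 further: 0% = growth of vehicle-only cultures of the same strain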; conditions: S. cerevisiae rad50 strain growth inhibition, stronger effect = higher value
How it was run: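 Relative growth inhibition (compound vs vehicle) was measured in yeast with a defined repair-gene alteration.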

[9] = NCI Yeast Anticancer Drug Screen. Data for the mec2-1 strain (AID 157); conditions: S. cerevisiae mec2-1 strain, stronger effect = higher value
How it was run: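 Test agents were screened against the mec2-1 yeast strain, with defined DNA repair or cell cycle alteration. Growth was scored as inhibition against vehicle-only controls.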

[10] = NCI Yeast Anticancer Drug Screen. Data for the rad14 strain (AID 159);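 further: 0% = growth of vehicle-treated control cultures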; conditions: S. cerevisiae rad14 strain growth inhibition, stronger effect = higher value
How it was run: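 Screen for anticancer potential: a yeast strain altered in DNA damage repair is grown with compound, and reduced growth is quantified against vehicle controls.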

[11] = NCI Yeast Anticancer Drug Screen. Data for the sgs1 mgt1 strain (AID 161);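 further: 0% = growth of cultures given vehicle only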; conditions: S. cerevisiae sgs1 mgt1 strain, stronger effect = higher value
How it was run: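 Genetically altered yeast, compound exposure, growth inhibition relative to vehicle.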

[12] = NCI Yeast Anticancer Drug Screen. Data for the CLN2oe strain (AID 163);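 further: 0% = growth of vehicle-only control cultures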; conditions: S. cerevisiae CLN2oe strain, stronger effect = higher value
How it was run: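 Here, growth inhibition in a cell-cycle-altered yeast strain after compound exposure was quantified against vehicle control growth.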

[13] = NCI Yeast Anticancer Drug Screen. Data for the cln2 rad14 strain (AID 165);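 further: 0% = growth equal to vehicle treated cultures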; conditions: S. cerevisiae cln2 rad14 strain, stronger effect = higher value
How it was run: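 Growth of compound-exposed yeast (cln2 rad14 genotype) measured and expressed as inhibition relative to vehicle.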

[14] = NCI Yeast Anticancer Drug Screen. Data for the bub3 strain (AID 167); conditions: S. cerevisiae bub3 mutant strain, stronger effect = higher value
How it was run: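 Screening used yeast with an engineered genetic alteration affecting cell cycle control. Compound-exposed cultures were compared with vehicle cultures, and reduced growth was taken as inhibition.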

[15] = NCI Yeast Anticancer Drug Screen. Data for the wt2 strain (AID 169);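 further: 0% = growth of vehicle-treated yeast cultures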; conditions: S. cerevisiae wt2 strain growth inhibition, stronger effect = higher value
How it was run: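 Genetically defined yeast strains from a DNA-repair/cell-cycle panel were used. Compound-exposed yeast growth was measured, and the inhibition was calculated relative to vehicle treatment.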

[16] = at 5.0 µM (retest, dose inferred, filed as 0.5)
[17] = at 50.0 µM (retest, dose inferred, filed as 5.0)

[N-]=[N+]=NC(c1ccccc1)(c1ccccc1)c1ccccc1
growth inhibition ([1]; at 1.2 µM): 6%
growth inhibition ([1]; at 3.7 µM): 10%
growth inhibition ([1]; at 11.0 µM): 13%
growth inhibition ([1]; at 33.0 µM): 42%
growth inhibition ([1]; at 100.0 µM): 91% (active)
growth inhibition ([2]; at 1.2 µM): 0%
growth inhibition ([2]; at 3.7 µM): -15%
growth inhibition ([2]; at 11.0 µM): -8%
growth inhibition ([2]; at 33.0 µM): 66%
growth inhibition ([2]; at 100.0 µM): 87% (active)
growth inhibition [3, 16]: 100% (active)
growth inhibition [3, 17]: 99% (active)
growth inhibition ([3]; at 50.0 µM): 84.1% (active)
growth inhibition ([4]; at 1.2 µM): 10%
growth inhibition ([4]; at 3.7 µM): 6%
growth inhibition ([4]; at 11.0 µM): 14%
growth inhibition ([4]; at 33.0 µM): 37%
growth inhibition ([4]; at 100.0 µM): 87% (active)

Nc1nc2c(c(=O)[nH]1)NC(CCNc1ccc(C(=O)O)cc1)CN2 (centres undefined)
growth inhibition ([5]; at 1.2 µM): -2%
growth inhibition ([5]; at 3.7 µM): 1%
growth inhibition ([5]; at 11.0 µM): -5%
growth inhibition ([5]; at 33.0 µM): 2%
growth inhibition ([5]; at 100.0 µM): -5%
growth inhibition ([6]; at 1.2 µM): 1%
growth inhibition ([6]; at 3.7 µM): 1%
growth inhibition ([6]; at 11.0 µM): 2%
growth inhibition ([6]; at 33.0 µM): 1%
growth inhibition ([6]; at 100.0 µM): -1%
growth inhibition ([7]; at 1.2 µM): -3%
growth inhibition ([7]; at 3.7 µM): -4%
growth inhibition ([7]; at 11.0 µM): -3%
growth inhibition ([7]; at 33.0 µM): -2%
growth inhibition ([7]; at 100.0 µM): -5%
growth inhibition ([8]; at 1.2 µM): -3%
growth inhibition ([8]; at 3.7 µM): 2%
growth inhibition [8, 16]: 14%
growth inhibition ([8]; at 11.0 µM): -5%
growth inhibition ([8]; at 33.0 µM): -4%
growth inhibition [8, 17]: 12%
growth inhibition ([8]; at 50.0 µM): -12.1%
growth inhibition ([8]; at 100.0 µM): -1%
growth inhibition ([9]; at 1.2 µM): -1%
growth inhibition ([9]; at 3.7 µM): 2%
growth inhibition [9, 16]: 7%
growth inhibition ([9]; at 11.0 µM): 4%
growth inhibition ([9]; at 33.0 µM): 2%
growth inhibition [9, 17]: 18%
growth inhibition ([9]; at 50.0 µM): -35.5%
growth inhibition ([9]; at 100.0 µM): -13%
growth inhibition ([10]; at 1.2 µM): 0%
growth inhibition ([10]; at 3.7 µM): -6%
growth inhibition ([10]; at 11.0 µM): 2%
growth inhibition ([10]; at 33.0 µM): 3%
growth inhibition ([10]; at 100.0 µM): 6%
growth inhibition [11, 16]: 11%
growth inhibition [11, 17]: -2%
growth inhibition ([11]; at 50.0 µM): -0.75%
growth inhibition ([12]; at 1.2 µM): -2%
growth inhibition ([12]; at 3.7 µM): -3%
growth inhibition ([12]; at 11.0 µM): -3%
growth inhibition ([12]; at 33.0 µM): 1%
growth inhibition ([12]; at 100.0 µM): 2%
growth inhibition [13, 16]: 31%
growth inhibition [13, 17]: 39%
growth inhibition ([13]; at 50.0 µM): 2.45%
growth inhibition ([14]; at 1.2 µM): 2%
growth inhibition ([14]; at 3.7 µM): 2%
growth inhibition [14, 16]: -13%
growth inhibition ([14]; at 11.0 µM): 0%
growth inhibition ([14]; at 33.0 µM): -1%
growth inhibition [14, 17]: 6%
growth inhibition ([14]; at 50.0 µM): 6.15%
growth inhibition ([14]; at 100.0 µM): 24%
growth inhibition ([15]; at 1.2 µM): 0%
growth inhibition ([15]; at 3.7 µM): 2%
growth inhibition ([15]; at 11.0 µM): 1%
growth inhibition ([15]; at 33.0 µM): 0%
growth inhibition ([15]; at 100.0 µM): 3%
growth inhibition ([1]; at 1.2 µM): 0%
growth inhibition ([1]; at 3.7 µM): -1%
growth inhibition ([1]; at 11.0 µM): 0%
growth inhibition ([1]; at 33.0 µM): 0%
growth inhibition ([1]; at 100.0 µM): 15%
growth inhibition ([2]; at 1.2 µM): -2%
growth inhibition ([2]; at 3.7 µM): -3%
growth inhibition ([2]; at 11.0 µM): -4%
growth inhibition ([2]; at 33.0 µM): -6%
growth inhibition ([2]; at 100.0 µM): -3%
growth inhibition [3, 16]: 8%
growth inhibition [3, 17]: 28%
growth inhibition ([3]; at 50.0 µM): 4.25%
growth inhibition ([4]; at 1.2 µM): -3%
growth inhibition ([4]; at 3.7 µM): -5%
growth inhibition ([4]; at 11.0 µM): -10%
growth inhibition ([4]; at 33.0 µM): -22%
growth inhibition ([4]; at 100.0 µM): -29%

O=C(/C=C\c1ccc([N+](=O)[O-])o1)Nc1ccc(Cl)cc1
growth inhibition ([5]; at 1.2 µM): 69%
growth inhibition ([5]; at 3.7 µM): 96% (active)
growth inhibition ([5]; at 11.0 µM): 98% (active)
growth inhibition ([5]; at 33.0 µM): 98% (active)
growth inhibition ([5]; at 100.0 µM): 97% (active)
growth inhibition ([6]; at 1.2 µM): 6%
growth inhibition ([6]; at 3.7 µM): 50%
growth inhibition ([6]; at 11.0 µM): 97% (active)
growth inhibition ([6]; at 33.0 µM): 98% (active)
growth inhibition ([6]; at 100.0 µM): 98% (active)
growth inhibition ([7]; at 1.2 µM): 52%
growth inhibition ([7]; at 3.7 µM): 69%
growth inhibition ([7]; at 11.0 µM): 83% (active)
growth inhibition ([7]; at 33.0 µM): 91% (active)
growth inhibition ([7]; at 100.0 µM): 84% (active)
growth inhibition ([8]; at 1.2 µM): 38%
growth inhibition ([8]; at 3.7 µM): 82% (active)
growth inhibition [8, 16]: 24%
growth inhibition ([8]; at 11.0 µM): 97% (active)
growth inhibition ([8]; at 33.0 µM): 97% (active)
growth inhibition [8, 17]: 54%
growth inhibition ([8]; at 50.0 µM): 90.1% (active)
growth inhibition ([8]; at 100.0 µM): 96% (active)
growth inhibition ([9]; at 1.2 µM): 4%
growth inhibition ([9]; at 3.7 µM): 19%
growth inhibition [9, 16]: 23%
growth inhibition ([9]; at 11.0 µM): 63%
growth inhibition ([9]; at 33.0 µM): 91% (active)
growth inhibition [9, 17]: 55%
growth inhibition ([9]; at 50.0 µM): 27.5%
growth inhibition ([9]; at 100.0 µM): 95% (active)
growth inhibition ([10]; at 1.2 µM): 21%
growth inhibition ([10]; at 3.7 µM): 70% (active)
growth inhibition ([10]; at 11.0 µM): 91% (active)
growth inhibition ([10]; at 33.0 µM): 94% (active)
growth inhibition ([10]; at 100.0 µM): 96% (active)
growth inhibition [11, 16]: 63%
growth inhibition [11, 17]: 84% (active)
growth inhibition ([11]; at 50.0 µM): 90% (active)
growth inhibition ([12]; at 1.2 µM): -4%
growth inhibition ([12]; at 3.7 µM): 30%
growth inhibition ([12]; at 11.0 µM): 73% (active)
growth inhibition ([12]; at 33.0 µM): 76% (active)
growth inhibition ([12]; at 100.0 µM): 61%
growth inhibition [13, 16]: 14%
growth inhibition [13, 17]: 31%
growth inhibition ([13]; at 50.0 µM): 35.1%
growth inhibition ([14]; at 1.2 µM): 0%
growth inhibition ([14]; at 3.7 µM): 24%
growth inhibition [14, 16]: 6%
growth inhibition ([14]; at 11.0 µM): 82% (active)
growth inhibition ([14]; at 33.0 µM): 78% (active)
growth inhibition [14, 17]: 42%
growth inhibition ([14]; at 50.0 µM): 10.4%
growth inhibition ([14]; at 100.0 µM): 96% (active)
growth inhibition ([15]; at 1.2 µM): 28%
growth inhibition ([15]; at 3.7 µM): 87% (active)
growth inhibition ([15]; at 11.0 µM): 99% (active)
growth inhibition ([15]; at 33.0 µM): 99% (active)
growth inhibition ([15]; at 100.0 µM): 98% (active)
growth inhibition ([1]; at 1.2 µM): 1%
growth inhibition ([1]; at 3.7 µM): 46%
growth inhibition ([1]; at 11.0 µM): 94% (active)
growth inhibition ([1]; at 33.0 µM): 93% (active)
growth inhibition ([1]; at 100.0 µM): 97% (active)
growth inhibition ([2]; at 1.2 µM): 81% (active)
growth inhibition ([2]; at 3.7 µM): 94% (active)
growth inhibition ([2]; at 11.0 µM): 98% (active)
growth inhibition ([2]; at 33.0 µM): 98% (active)
growth inhibition ([2]; at 100.0 µM): 95% (active)
growth inhibition [3, 16]: 88% (active)
growth inhibition [3, 17]: 86% (active)
growth inhibition ([3]; at 50.0 µM): 92.8% (active)
growth inhibition ([4]; at 1.2 µM): 95% (active)
growth inhibition ([4]; at 3.7 µM): 97% (active)
growth inhibition ([4]; at 11.0 µM): 97% (active)
growth inhibition ([4]; at 33.0 µM): 97% (active)
growth inhibition ([4]; at 100.0 µM): 93% (active)
